Potency and affinity values are given separately. The source made the active and inactive calls.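 How the source made its calls: active means fitted half-maximal dose no more than twice the top valid tested dose, for compounds that lower signal; inconclusive means fit invalid, or curve flat with activity between -70 and -30; inactive means potency past limit, curve flat within ±30, or signal increasing.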
Target: NAD-dependent protein deacylase sirtuin-5, mitochondrial (Homo sapiens) (UniProt Q9NXA8)
Sequence (Q9NXA8 whole entry, looked up): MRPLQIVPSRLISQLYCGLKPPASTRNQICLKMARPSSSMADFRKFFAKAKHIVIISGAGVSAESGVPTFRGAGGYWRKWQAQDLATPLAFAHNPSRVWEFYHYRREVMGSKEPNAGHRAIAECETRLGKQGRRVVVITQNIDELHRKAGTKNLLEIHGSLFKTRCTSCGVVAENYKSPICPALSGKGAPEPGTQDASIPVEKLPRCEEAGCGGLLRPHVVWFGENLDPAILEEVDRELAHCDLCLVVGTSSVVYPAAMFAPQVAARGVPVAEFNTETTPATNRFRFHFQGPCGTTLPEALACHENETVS
Test: SIRT5 deacylase inhibitors, dose response, biochemical, fluorescence imaging, cherry-pick, set 6 (AID 720597);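 further: lower AMC signal can also come from blocking the trypsin step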

C[C@@H]1CN([C@@H](C)CO)C(=O)c2cc(NC(=O)Nc3cccc4ccccc34)ccc2O[C@@H](C)CCCCO[C@@H]1CN(C)S(=O)(=O)c1ccc(Cl)cc1
outcome: inactive

COc1ccc(C#Cc2ccc3c(c2)[C@]2(C(=O)N3)[C@H](C(=O)N3CCN(c4ncccn4)CC3)[C@H]3C(=O)O[C@H](c4ccccc4)[C@H](c4ccccc4)N3[C@@H]2c2ccc(OCCO)cc2)cc1
outcome: inactive

CCCC#Cc1ccc2c(c1)O[C@@H](CN(C)C(=O)c1cnccn1)[C@@H](C)CN([C@@H](C)CO)S2(=O)=O
outcome: inactive

O=C(c1ccc(F)cc1)N1CC(=O)N2[C@H](C1)[C@H](c1ccc(C#CCC3CCCC3)cc1)[C@@H]2CO
outcome: inactive

O=C(N[C@@H]1CC[C@H](CCNS(=O)(=O)c2ccccc2)O[C@H]1CO)c1cnccn1
outcome: inactive

COc1cccc(CN2[C@H](CO)[C@@H](c3ccccc3)C23CN(C(=O)C2CCC2)C3)c1
outcome: inactive

C[C@@H]1CN([C@@H](C)CO)C(=O)c2cc(NS(=O)(=O)c3ccc(F)cc3)ccc2O[C@@H](C)CCCCO[C@@H]1CN(C)S(=O)(=O)c1ccc(Cl)cc1
outcome: inactive

CN(C)CC(=O)N1[C@H](CO)[C@@H](c2ccccc2)C12CN(C(=O)C1CCCC1)C2
outcome: inactive

CN(C)C(=O)c1cccc(-c2ccc([C@@H]3[C@H](CO)N4C(=O)CN(C(=O)C5CC5)C[C@@H]34)cc2)c1
outcome: inactive

C[C@H](CO)N1C[C@H](C)[C@H](CN(C)Cc2ccc(Oc3ccccc3)cc2)Oc2ccc(NC(=O)Cc3ccccc3)cc2C1=O
outcome: inactive

CC(C)C#Cc1cnc2c(c1)C(=O)N([C@H](C)CO)C[C@H](C)[C@@H](CN(C)C(=O)CN1CCOCC1)O2
outcome: inactive

C[C@H](O)C#Cc1cnc2c(c1)C(=O)N([C@H](C)CO)C[C@H](C)[C@@H](CN(C)CC1CCCC1)O2
outcome: inactive

Cn1cnc(CCNC(=O)C[C@@H]2CC[C@@H]3[C@H](COC[C@H](O)CN3C(=O)C3CCCC3)O2)c1
outcome: inactive

COc1ccc(C#Cc2ccc([C@H]3[C@@H](CO)N4C(=O)CN(C(=O)c5cccnc5)C[C@H]34)cc2)cc1
outcome: inactive

CC(C)CC#Cc1ccc2c(c1)O[C@H](CN(C)S(=O)(=O)c1cccc(F)c1)[C@@H](C)CN([C@@H](C)CO)S2(=O)=O
outcome: inactive

COc1ccc(NC(=O)Nc2ccc3c(c2)C(=O)N([C@H](C)CO)C[C@H](C)[C@@H](CN(C)S(=O)(=O)c2cccs2)OCCCC[C@@H](C)O3)cc1
outcome: inactive

COc1ccc(S(=O)(=O)N(C)C[C@@H]2OCCCC[C@@H](C)Oc3ccc(NC(=O)Nc4ccc(C(F)(F)F)cc4)cc3C(=O)N([C@@H](C)CO)C[C@@H]2C)cc1
outcome: inactive

C[C@H](CO)N1C[C@H](C)[C@@H](CN(C)C(=O)Nc2cc(F)ccc2F)Oc2cc(/C=C/c3ccccc3)ccc2S1(=O)=O
outcome: inactive

COc1ccc(S(=O)(=O)Nc2ccc3c(c2)C(=O)N([C@H](C)CO)C[C@H](C)[C@H](CN(C)Cc2ccc(Oc4ccccc4)cc2)O3)cc1
outcome: inactive

— PubChem BioAssay AID720597 (Broad Institute, 2013)
